The values below come from PubChem BioAssay (EPA / NIEHS).

Read-out in assay [1]: Interleukin-6 (IL6), IL6 (gene 3569)
Put plainly: BSK_CASM3C_IL6: BioMAP Diversity Plus: CASM3C Assay for Interleukin-6 (IL6) Biomarker Activity for (AID 2283040). As to conditions: primary human coronary artery smooth muscle cells; actives raise or lower the signal.

Read-out in assay [2]: Tissue plasminogen activator (tPA), PLAT (gene 5327)
Put plainly: BSK_BE3C_tPA: BioMAP Diversity Plus: BE3C Assay for Tissue plasminogen activator (tPA) Biomarker Activity (AID 2283041).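 For outcome: tPA level quantified by ELISA one day after compound addition.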 The settings on record: primary human bronchial epithelial cells; actives raise or lower the signal. The procedure, abridged: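 Primary human bronchial epithelial cells in the BE3C system, exposed to compound for 24 h. tPA was quantified by ELISA; DMSO served as baseline, with gain or loss of signal fitted. Cytotoxicity checked in parallel cultures by SRB total-protein staining.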

Read-out in assay [3]: Interleukin-8 (IL8), CXCL8 (gene 3576)
Put plainly: BSK_CASM3C_IL8: BioMAP Diversity Plus: CASM3C Assay for Interleukin-8 (IL8) Biomarker Activity (AID 2283042).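 Note: IL-8 protein level quantified by ELISA.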 As to conditions: primary human coronary artery smooth muscle cells; actives raise or lower the signal.

Read-out in assay [4]: Human Leukocyte Antigen - DR isotype (HLADR), HLA-DRA (gene 3122)
Put plainly: BSK_CASM3C_HLADR: BioMAP Diversity Plus: CASM3C Assay for Human Leukocyte Antigen - DR isotype (HLADR) Biomarker Activity (AID 2283043).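 Note: cell-surface HLA-DR protein level quantified by ELISA.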 As to conditions: primary human coronary artery smooth muscle cells; actives raise or lower the signal.

Read-out in assay [5]: Macrophage colony-stimulating factor (MCSF), CSF1 (gene 1435)
The experiment in a line: BSK_CASM3C_MCSF: BioMAP Diversity Plus: CASM3C Assay for Macrophage colony-stimulating factor (MCSF) Biomarker Activity (AID 2283044).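 Note: M-CSF protein amount quantified by ELISA after 24 h exposure.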 As to conditions: primary human coronary artery smooth muscle cells; actives raise or lower the signal.

Read-out in assay [6]: Low-density lipoprotein receptor (LDLR), LDLR (gene 3949)
Put plainly: BSK_CASM3C_LDLR: BioMAP Diversity Plus: CASM3C Assay for Low-density lipoprotein receptor (LDLR) Biomarker Activity (AID 2283045).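 Note: LDLR protein level on the cell surface quantified by ELISA.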 The settings on record: primary human coronary artery smooth muscle cells; actives raise or lower the signal.

Read-out in assay [7]: Monocyte Chemoattractant Protein-1 (MCP1), CCL2 (gene 6347)
Put plainly: BSK_CASM3C_MCP1: BioMAP Diversity Plus: CASM3C Assay for Monocyte Chemoattractant Protein-1 (MCP1) Biomarker Activity (AID 2283046).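 Note: MCP-1 level quantified by ELISA 24 h after dosing.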 The settings on record: primary human coronary artery smooth muscle cells; actives raise or lower the signal.

A short description of assay [8]: BSK_CASM3C_Proliferation: Cell Proliferation Assessment in the BioMAP Diversity Plus: CASM3C Assay (AID 2283047).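 Note: sulforhodamine B total protein stain as relative cell number at 560 nm; sub-confluent cells exposed 48 h before staining; fitted both ways against DMSO so gain or loss of cell number.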 The settings on record: primary human coronary artery smooth muscle cells.
Read-out in assay [9]: Monokine induced gamma interferon (MIG), CXCL9 (gene 4283)
The experiment in a line: BSK_CASM3C_MIG: BioMAP Diversity Plus: CASM3C Assay for Monokine induced gamma interferon (MIG) Biomarker Activity (AID 2283048).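 Note: MIG protein level measured by ELISA.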 As to conditions: primary human coronary artery smooth muscle cells; actives raise or lower the signal.

Read-out in assay [10]: serum amyloid A (SAA), SAA1 (gene 6288)
The experiment in a line: BSK_CASM3C_SAA: BioMAP Diversity Plus: CASM3C Assay for serum amyloid A (SAA) Biomarker Activity (AID 2283049).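 Note: SAA protein level quantified by ELISA.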 As to conditions: primary human coronary artery smooth muscle cells; actives raise or lower the signal.

Assay [11] is described as follows: BSK_CASM3C_SRB: Viability Assessment in the BioMAP Diversity Plus: CASM3C Assay (AID 2283050). As to conditions: primary human coronary artery smooth muscle cells.
Read-out in assay [12]: Thrombomodulin, THBD (gene 7056)
Put plainly: BSK_CASM3C_Thrombomodulin: BioMAP Diversity Plus: CASM3C Assay for Thrombomodulin Biomarker Activity (AID 2283051).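 Note: thrombomodulin protein level measured by ELISA 24 h after dosing.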 The settings on record: primary human coronary artery smooth muscle cells; actives raise or lower the signal.

Read-out in assay [13]: Tissue Factor, F3 (gene 2152)
The experiment in a line: BSK_CASM3C_TissueFactor: BioMAP Diversity Plus: CASM3C Assay for Tissue Factor Biomarker Activity (AID 2283052).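 Note: cell surface tissue factor protein level read by ELISA.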 The settings on record: primary human coronary artery smooth muscle cells; actives raise or lower the signal.

Read-out in assay [14]: Interferon-gamma inducible Protein 10 (IP10), CXCL10 (gene 3627)
The experiment in a line: BSK_hDFCGF_IP10: BioMAP Diversity Plus: hDFCGF Assay for Interferon-gamma inducible Protein 10 (IP10) Biomarker Activity (AID 2283053). The settings on record: primary human foreskin fibroblasts; actives raise or lower the signal. The procedure, abridged:
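Primary human foreskin fibroblasts exposed to chemicals for 24 h. IP-10 measured by ELISA; changes fitted bidirectionally against DMSO baseline.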

Read-out in assay [15]: Urokinase-type plasminogen activator receptor (uPAR), PLAUR (gene 5329)
Put plainly: BSK_CASM3C_uPAR: BioMAP Diversity Plus: CASM3C Assay for Urokinase-type plasminogen activator receptor (uPAR) Biomarker Activity (AID 2283054).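 Note: cell-surface uPAR protein level quantified by ELISA.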 The settings on record: primary human coronary artery smooth muscle cells; actives raise or lower the signal.

Read-out in assay [16]: Vascular cell adhesion molecule 1 (VCAM1), VCAM1 (gene 7412)
Put plainly: BSK_CASM3C_VCAM1: BioMAP Diversity Plus: CASM3C Assay for Vascular cell adhesion molecule 1 (VCAM1) Biomarker Activity (AID 2283055).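 Note: VCAM-1 protein level quantified by ELISA on the cells.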 The settings on record: primary human coronary artery smooth muscle cells; actives raise or lower the signal.

Read-out in assay [17]: Collagen III, COL3A1 (gene 1281)
The experiment in a line: BSK_hDFCGF_CollagenIII: BioMAP Diversity Plus: hDFCGF Assay for Collagen III Biomarker Activity (AID 2283056). As to conditions: primary human foreskin fibroblasts; actives raise or lower the signal. Summed up: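 Human foreskin primary fibroblasts were exposed to test chemicals for 24 h, after which collagen III was quantified by ELISA. Activity was fitted bidirectionally against DMSO as negative control and baseline.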

Read-out in assay [18]: Epidermal growth factor receptor (EGFR), EGFR (gene 1956)
The experiment in a line: BSK_hDFCGF_EGFR: BioMAP Diversity Plus: hDFCGF Assay for Epidermal growth factor receptor (EGFR) Biomarker Activity (AID 2283057). As to conditions: primary human foreskin fibroblasts; actives raise or lower the signal. The procedure, abridged: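 Primary human foreskin fibroblasts (hDFCGF system), sampled 24 h after dosing; EGFR quantified by ELISA. Bidirectional fit relative to DMSO baseline; SRB total-protein staining in parallel cultures for cytotoxicity.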

Read-out in assay [19]: Interleukin-8 (IL8), CXCL8 (gene 3576)
The experiment in a line: BSK_hDFCGF_IL8: BioMAP Diversity Plus: hDFCGF Assay for Interleukin-8 (IL8) Biomarker Activity (AID 2283058). As to conditions: primary human foreskin fibroblasts; actives raise or lower the signal. Summed up: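 hDFCGF human dermal fibroblasts; 24 h chemical exposure; IL-8 by ELISA; bidirectional curve fit vs DMSO baseline; gain or loss of signal scored.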

The structures appear in SMILES notation. Values joined by “and” are separate entries in the source; they are usually repeats but may differ in a detail not shown here. Identical values can stand only once. Where a structure was tested more than once in an assay, its records may differ in their call. Active and inactive are the calls of the source. Rule for the calls: active = hit-call score of the fitted dose curve at least 0.9, where 1 is the maximum; inactive = score below 0.9.

For the compound `O=C(CC(=O)C(F)(F)C(F)(F)C(F)(F)F)c1cccs1`, the AC50 in assay [1] was 38.1 µM (active) and 20.8 µM (active); in [2] it was 22.3 µM (active) and 20.7 µM (active); in assay [4], 47.3 µM (active) and 50.5 µM (active); in [5], 45.2 µM (active) and 48.9 µM (active); in assay [6], 40.2 µM (active) and 32.8 µM (active); in [7], 45.5 µM (active) and 45.9 µM (active). Moreover, the half-maximal activity concentration (AC50) was 30 µM (active) and 24.6 µM (active) in assay [8]; 42 µM (active) and 50.2 µM (active) in [9]; 41.2 µM (active) and 43.4 µM (active) in assay [10]; 45.6 µM (active) and 44.6 µM (active) in assay [11]; 54.4 µM (active) in [12]; 51.8 µM (active) and 50.9 µM (active) in assay [15]. In addition, the half-maximal activity concentration (AC50) in assay [16] is 40.6 µM (active) and 38.2 µM (active). Further, the result in assay [3], in assay [12], in [13], in assay [14], in assay [17] and in [18] was inactive. Besides, in assay [19], the outcome was inactive.
Consider `CCCCCCCCCCCCCCCCCC[N+](C)(C)Cc1ccccc1`, for which the AC50 in [1] was 4.87 µM (active); in [3] it was 12.6 µM (active); in assay [4], 3.45 µM (active); in assay [5], 5.5 µM (active); in assay [6], 6.53 µM (active); in assay [7], 5.29 µM (active). The AC50 was 2.74 µM (active) in assay [8]; 15.4 µM (active) in assay [9]; 2.72 µM (active) in [10]; 2.75 µM (active) in [11]; 2.56 µM (active) in [12]; 0.296 µM (active) in [13]. Also, the AC50 in [14] was 0.795 µM (active); in assay [15] it was 2.77 µM (active); in assay [16], 10 µM (active); in [17] it was 0.355 µM (active); in assay [19] it was 2.52 µM (active). In addition, the outcome in [2] and in assay [18] was inactive.
`CCCCCc1ccc(O)cc1`: the half-maximal activity concentration (AC50) was 20 µM (active) in assay [1]; 11.6 µM (active) in assay [2]; 20 µM (active) in assay [3]; 12.8 µM (active) in assay [4]; 14.6 µM (active) in [5]; 10.4 µM (active) in [6]. Moreover, the concentration at half-maximal activity (AC50) in [7] was 14 µM (active); in assay [8] it was 11.6 µM (active); in assay [9], 15.4 µM (active); in [10] it was 12.7 µM (active); in assay [11] it was 15.9 µM (active); in assay [12] it was 34 µM (active). In addition, the AC50 is 12 µM (active) in assay [13]; 33.2 µM (active) in [14]; 14.4 µM (active) in [15]; 13.1 µM (active) in assay [16]; 12.5 µM (active) in assay [17]; 29.9 µM (active) in assay [18]. The result in [19] was inactive.
As to `C=CC(=O)OCCC(F)(F)C(F)(F)C(F)(F)C(F)(F)C(F)(F)C(F)(F)C(F)(F)C(F)(F)F`, the result in [1], in assay [2], in assay [3], in [4], in [5] and in [6] was inactive. Besides, the result in [7], in assay [8], in assay [9], in assay [10], in assay [11] and in assay [12] was inactive. Moreover, the outcome in [13], in assay [14], in assay [15], in [16], in assay [17] and in assay [18] was inactive. In addition, in [19], the outcome was inactive.
As for `COCN(COC)c1nc(N(COC)COC)nc(N(COC)COC)n1`, the outcome in [1], in [2], in [3], in assay [4], in [5] and in assay [6] was inactive. Also, the outcome in [7], in assay [8], in [9], in [10], in assay [11] and in assay [12] was inactive. The outcome in assay [13], in [14], in assay [15], in [16], in assay [17] and in [18] was inactive. Besides, in assay [19], the result was inactive.
`CCCCC(CC)C(=O)O` (stereo not given): the result in assay [1], in assay [2], in assay [3], in [4], in assay [5] and in assay [6] was inactive. Further, the outcome in assay [7], in [8], in assay [9], in assay [10], in assay [11] and in assay [12] was inactive. In addition, the result in assay [13], in [14], in [15], in assay [16], in assay [17] and in assay [18] was inactive. The outcome in [19] was inactive.

One may read the AC50 as the midpoint of the concentration-response curve, whichever way the signal moves.
